# Reference: PubChem BioAssay (NCATS)
# Inconclusive results are not listed. Active and inactive are the calls of the source. The call rests on the fitted dose curve; in most records, active means well fitted inhibition curve with a large enough effect; inconclusive means small, poorly fitted or top-dose-only effect; inactive means flat fitted curve, though single readings scatter. Peptide text beside a SMILES is read from it.
# Tested on: CRL-7250
# Experiment: qHTS assay to identify novel small-molecules to repurpose for Merkel cell carcinoma treatment (AID 1296009); further: nearly all actives have a fitted effect of over 60% in size
# Conditions: MCC and control cell lines, CellTiter-Glo viability, 72 h; at 44.8 µM (top of the series) unless noted
# Procedure, shortened: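 After compound transfer in DMSO, plates were kept 72 hr at 37 degree celsius. Luminescent ATP signal from CellTiter-Glo served as viability measure, normalized against DMSO and no-cell controls.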
row,SMILES,outcome
1,NC1CCN(c2nc3c(cc2F)c(=O)c(C(=O)O)cn3-c2ccc(F)cc2F)C1 (stereo unspecified),inactive
2,CC1(C)O[C@H]2CC(=O)OC[C@]23[C@H]2CC[C@@]4(C)[C@H](c5ccoc5)OC(=O)[C@H]5O[C@]54[C@]2(C)C(=O)C[C@@H]13,inactive [at 17.4 µM]
3,CN1N=C(C(N)=O)CCC1=O,inactive
4,CCC1=C(C)CN(C(=O)NCCc2ccc(S(=O)(=O)NC(=O)NC3CCC(C)CC3)cc2)C1=O (stereo unspecified),inactive
5,CCNC(=O)[C@@H]1CCCN1C(=O)[C@H](CCCN=C(N)N)NC(=O)[C@H](CC(C)C)NC(=O)CNC(=O)[C@H](Cc1ccc(O)cc1)NC(=O)[C@H](CO)NC(=O)[C@H](Cc1c[nH]c2ccccc12)NC(=O)[C@H](Cc1cnc[nH]1)NC(=O)[C@@H]1CCC(=O)N1 (HELM PEPTIDE1{[Glp].H.W.S.Y.G.L.R.P.[CCN[*:1]]}$$$$V2.0),inactive
6,CCOC(=O)/C=C(C)/C=C/C=C(C)/C=C/c1c(C)cc(OC)c(C)c1C,inactive
7,NS(=O)(=O)c1cc(Cl)c(Cl)c(S(N)(=O)=O)c1,inactive
8,Cn1nnc2c(C(N)=O)ncn2c1=O,inactive
9,Cn1c(=O)c2[nH]c(Br)nc2n(C)c1=O,inactive
10,CN(C)C(=O)Oc1ccc[n+](C)c1,inactive
11,Nc1ncnc2nc[nH]c12,inactive
12,C[C@H](NC(CCc1ccccc1)C(=O)O)C(=O)N1CCC[C@H]1C(=O)O (stereo partly specified),inactive
13,CCOc1ncc(F)c(=O)[nH]1,inactive
14,Oc1ccc(Cl)c2cccnc12,inactive
15,COC(=O)CCCCC(CCSS/C(CCO)=C(\C)N(C=O)Cc1cnc(C)nc1N)SC(C)=O (stereo unspecified),inactive
16,Cc1cc(CC(=O)O)c(C)n1-c1ccc(Cl)cc1,inactive
17,CS(=O)(=O)c1ccc([C@@H](O)[C@@H](CO)NC(=O)C(Cl)Cl)cc1,inactive
18,COc1ccc2cc1Oc1cc3c(cc1OC)CC[N+](C)(C)[C@H]3Cc1ccc(cc1)Oc1c(OC)c(OC)cc3c1[C@@H](C2)[N+](C)(C)CC3,inactive

row,SMILES,outcome
1,CS(=O)(=O)c1ccc([C@@H](O)[C@@H](CF)NC(=O)C(Cl)Cl)cc1,inactive
2,Cc1cc(NS(=O)(=O)c2ccc(N)cc2)no1,inactive
3,CCN1CCCC1CNC(=O)c1cc(S(=O)(=O)CC)c(N)cc1OC (stereo unspecified),inactive
4,C[N+]1(C)[C@@H]2CC(OC(=O)[C@H](CO)c3ccccc3)C[C@H]1[C@@H]1O[C@@H]12 (stereo partly specified),inactive
5,Cc1ccccc1OCC(O)CO (stereo unspecified),inactive
6,O=C1OC(CN2CCOCC2)CN1/N=C/c1ccc([N+](=O)[O-])o1 (stereo unspecified),inactive
7,CC(C(=O)O)c1ccc(C(=O)c2ccccc2)s1 (stereo unspecified),inactive
8,O=C(CCCl)NCCc1ccccc1,inactive
9,Cc1c(C(=O)NCCO)[n+](=O)c2ccccc2n1[O-],inactive
10,NC(N)=NS(=O)(=O)c1ccc(N)cc1,inactive
11,O=c1cc(O)c(Cl)c[nH]1,inactive
12,CCCCOC(=O)c1ccc(N)cc1,inactive
13,c1ccc2sc(SN3CCOCC3)nc2c1,inactive
14,COc1cc(/C=C/C(N)=O)cc(OC)c1OC,inactive
15,C[C@]12C=CC(=O)C=C1CC[C@@H]1[C@@H]2C(=O)C[C@@]2(C)[C@H]1CC[C@]2(O)C(=O)CO,inactive [at 17.4 µM]
16,Cc1[nH]cnc1-c1ccc(Cl)cc1,inactive
17,CC[C@H]1OC(=O)[C@H](C)[C@@H](O[C@H]2C[C@@](C)(OC)[C@@H](O)[C@H](C)O2)[C@H](C)[C@@H](O[C@@H]2O[C@H](C)C[C@H](N(C)C)[C@@H]2O)[C@](C)(O)C[C@@H](C)CN(C)[C@H](C)[C@@H](O)[C@]1(C)O,inactive
18,Nc1c[n+](N2CCOCC2)no1,inactive
